# From the supplement of paper PMC9254222
# Over roughly 1,100 compounds, “Wnt reporter firefly/Renilla luciferase ratio relative to plate median” has its median near 1.1; the highest 2% begin near 1.6. Many of the other results were omitted from the sample, so the highest values are more common in it than they were.
# System: HEK293T (UBE3A T485A transfected, BAR Wnt reporter)
# Assay: Wnt reporter firefly/Renilla luciferase ratio relative to plate median (fold (linear ratio)); higher = more Wnt/beta-catenin reporter activation
# Conditions: 24 h
# Procedure, shortened: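 HEK293T cells carrying a transfected BAR firefly luciferase Wnt reporter, TK-Renilla and an expression plasmid were exposed to chemicals at 0.01–100 uM for 24 h, with dosing four hours after transfection. Readout used Dual-Glo luciferase. The firefly/Renilla ratio defined Wnt activity and raw Renilla defined cell health, each median-centred per plate. Figures are means of four biological replicates.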
SMILES,Wnt reporter firefly/Renilla luciferase ratio (concentration: 0.1 uM),Wnt reporter firefly/Renilla luciferase ratio (concentration: 1 uM),Wnt reporter firefly/Renilla luciferase ratio (concentration: 10 uM),Wnt reporter firefly/Renilla luciferase ratio (concentration: 100 uM),Wnt reporter firefly/Renilla luciferase ratio (concentration: 0.01 uM)
C=C(C)[C@H]1Cc2c(ccc3c2O[C@@H]2COc4cc(OC)c(OC)cc4[C@@H]2C3=O)O1 [Rotenone],0.675,0.7,0.862,,0.948
C1=Cc2cccc3cccc1c23 [Acenaphthylene],1.29,1.26,1.41,0.898,
COC(=O)N(C(=O)N1CO[C@@]2(C(=O)OC)Cc3cc(Cl)ccc3C2=N1)c1ccc(OC(F)(F)F)cc1 [Indoxacarb],0.96,1.2,0.895,0.242,0.92
CCC(C)n1c(=O)[nH]c(C)c(Br)c1=O (stereo not given) [Bromacil],1,0.995,0.904,0.896,0.919
C#CCC1=C(C)C(OC(=O)C2C(C=C(C)C)C2(C)C)CC1=O (stereo not given) [Prallethrin],0.996,1.04,1.05,0.276,0.931
CCCCN(CCCC)SN(C)C(=O)Oc1cccc2c1OC(C)(C)C2 [Carbosulfan],1.07,1.13,1.07,1.28,
"CN(C)c1ccc(Cc2ccc(N(C)C)cc2)cc1 [4,4'-Methylenebis(N,N-dimethylaniline)]",1.02,1.07,1.14,0.474,
CC(C)N1C(=O)N(c2ccccc2)CSC1=NC(C)(C)C [Buprofezin],1.69,1.16,1.12,0.27,1.25
CC(C)CCCCCCCOC(=O)c1ccccc1C(=O)OCCCCCCCC(C)C,0.955,1.04,1.1,1.9,
CCc1cccc(CC)c1N(COC)C(=O)CCl [Alachlor],0.977,0.938,0.799,0.366,0.923
"Cc1cc(-c2ccc(N)c(C)c2)ccc1N [3,3'-Dimethylbenzidine]",1.15,0.925,0.831,0.556,
CS(=O)(=O)c1cc(C(F)(F)F)ccc1C(=O)c1cnoc1C1CC1 [Isoxaflutole],1.4,1.02,1.36,1.45,1.11
N#CC(CCc1ccc(Cl)cc1)(Cn1cncn1)c1ccccc1 (stereo not given) [Fenbuconazole],1.01,1.03,0.614,0.347,1.07
COP(=S)(OC)Oc1ccc([N+](=O)[O-])c(C)c1 [Fenitrothion],2.01,1.26,1.43,0.976,1.53
CCCCC(C#N)(Cn1cncn1)c1ccc(Cl)cc1 (stereo not given) [Myclobutanil],1,0.933,1.09,0.269,0.908
COc1cnc(OC)n2nc(NS(=O)(=O)c3c(OCC(F)F)cccc3C(F)(F)F)nc12 [Penoxsulam],1.09,1.29,1.38,1.75,1.12
CC(C)(C)OOC(=O)c1ccccc1 [tert-Butyl perbenzoate],1.06,0.994,1.24,0.688,
Clc1cccc(C(Cl)(Cl)Cl)n1 [Nitrapyrin],1.01,0.881,1.03,1.23,1.08
CCOP(=S)(OCC)Oc1cc(C)nc(C(C)C)n1 [Diazinon],0.815,1.01,1.25,1.14,0.789
CCC(C)c1cc([N+](=O)[O-])cc([N+](=O)[O-])c1O (stereo not given) [Dinoseb],0.797,0.806,0.929,,

SMILES,Wnt reporter firefly/Renilla luciferase ratio (concentration: 0.1 uM),Wnt reporter firefly/Renilla luciferase ratio (concentration: 1 uM),Wnt reporter firefly/Renilla luciferase ratio (concentration: 10 uM),Wnt reporter firefly/Renilla luciferase ratio (concentration: 100 uM),Wnt reporter firefly/Renilla luciferase ratio (concentration: 0.01 uM)
CNC(=S)[S-].O.O.O.[Na+] [Metam-sodium hydrate],0.921,0.977,1.06,1.1,0.905
CCCCCCCCCC(CC)c1ccc(S(=O)(=O)O)cc1.OCCN(CCO)CCO (stereo not given) [Dodecylbenzene sulfonate triethanolamine(1:1)],1.13,1.29,1.13,1.01,
CCCCC(O)(Cn1cncn1)c1ccc(Cl)cc1Cl (stereo not given) [Hexaconazole],0.897,1,0.919,0.397,0.917
CCOP(=S)(OCC)SCSC(C)(C)C [Terbufos],1.28,1.01,1.16,1.27,
COP(=O)(OC)O/C(C)=C/C(=O)N(C)C [Dicrotophos],1.12,1.1,0.957,1.09,1.29
CCCCC(CC)COC(=O)c1ccccc1C(=O)O (stereo not given),0.861,1.04,0.979,0.821,1.04
COS(C)(=O)=O [Methyl methanesulfonate],0.999,0.797,1.14,1.24,
COP(=S)(OC)Oc1ccc(SC)c(C)c1 [Fenthion],0.993,1.04,1.08,0.984,1.02
"Oc1cc(Cl)c(Cl)cc1Cl [2,4,5-Trichlorophenol]",1.12,0.917,0.962,,
"O=[N+]([O-])c1ccc(Cl)c(Cl)c1 [3,4-Dichloronitrobenzene]",1.21,1.14,1.29,1.54,
CCCCOC(=O)c1ccccc1C(=O)OCCCC [Dibutyl phthalate],0.942,0.947,1.05,0.275,0.897
CNC(=O)ON=C(SC)C(=O)N(C)C [Oxamyl],1.22,1.11,1.43,0.291,1.55
CCN(CC)N=O [N-Nitrosodiethylamine],1.12,1.13,1.27,1.82,
CCC(C)(c1ccc(O)cc1)c1ccc(O)cc1 [Bisphenol B],1.11,0.969,0.999,0.0398,
O=C(O)CNCP(=O)(O)O [Glyphosate],1.38,1.39,1.04,1.75,1.29
CC1(C)C(C=C(Cl)Cl)C1C(=O)OCc1cccc(Oc2ccccc2)c1 (stereo not given) [Permethrin],0.873,1.11,1.19,0.865,0.82
Cc1cccc([N+](=O)[O-])c1 [3-Nitrotoluene],1.02,1.03,0.836,1.17,
Oc1ccc(Cl)cc1Cc1ccccc1 [Clorophene],1.05,1.07,0.943,,0.901
ClC1(Cl)C2(Cl)C3(Cl)C4(Cl)C(Cl)(Cl)C5(Cl)C3(Cl)C1(Cl)C5(Cl)C24Cl (stereo not given) [Mirex],1.02,1.05,0.921,1.28,
CCCCOC(=O)c1ccccc1C(=O)O [Monobutyl phthalate],1.12,2.24,1.14,1.75,1.07
